Data as given in PubChem BioAssay (EPA / NIEHS).
Results filed as inconclusive are left out. Activity calls are given as the source filed them. The calls were made as follows, unless noted: active = hit-call score of the fitted dose curve at least 0.9, where 1 is the maximum; inconclusive = response in the unintended direction; inactive = score below 0.9.

Tests used:
[1] = target: Nuclear receptor subfamily 1 group I member 3 (Homo sapiens) (UniProt Q14994); assay: ATG_CAR_TRANS: Attagene TRANS-FACTORIAL HepG2 Assay for human Constitutive Androstane Receptor (CAR) (AID 2282969); settings: HepG2 Attagene TRANS-FACTORIAL CAR reporter;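 also: activators raise reporter mRNA above DMSO so AC50 marks induction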
Sequence of Nuclear receptor subfamily 1 group I member 3 (Homo sapiens) (Q14994 whole entry, looked up, the tested form may be a part): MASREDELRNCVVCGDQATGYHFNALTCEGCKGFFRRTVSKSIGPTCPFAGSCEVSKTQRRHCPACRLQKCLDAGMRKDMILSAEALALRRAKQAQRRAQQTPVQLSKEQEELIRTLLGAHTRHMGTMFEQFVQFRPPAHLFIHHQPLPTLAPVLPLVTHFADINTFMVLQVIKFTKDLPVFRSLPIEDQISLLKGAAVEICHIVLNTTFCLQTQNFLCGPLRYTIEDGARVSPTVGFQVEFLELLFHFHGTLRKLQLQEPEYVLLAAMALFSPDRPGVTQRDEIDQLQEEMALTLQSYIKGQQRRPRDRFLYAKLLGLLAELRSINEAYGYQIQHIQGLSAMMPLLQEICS
Summary of the method: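 Readout is reporter mRNA induction, quantified by fluorescent primer extension and capillary electrophoresis after RT-PCR. Cells were HepG2 transiently carrying chimeric NR-Gal4 constructs with GAL4-UAS reporters, treated for 24 h; activity scored upward from DMSO.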

[2] = ATG_GAL4_TRANS: Attagene TRANS-FACTORIAL HepG2 Assay for GAL4 (Internal Marker) (AID 2282976); settings: HepG2 Attagene TRANS GAL4 internal marker reporter
Summary of the method: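 Liver HepG2 line bearing multiplexed GAL4-UAS reporter constructs; 24 h chemical treatment. Transcripts were quantified as fluorescent fragments on capillary electrophoresis after RT-PCR and HpaI cut, with activity fitted upward from DMSO.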

[3] = target: Glucocorticoid receptor (Homo sapiens) (UniProt P04150); assay: ATG_GR_TRANS: Attagene TRANS-FACTORIAL HepG2 Assay for human Glucocorticoid Receptor (GR) (AID 2282978); settings: HepG2 Attagene TRANS GR reporter, mRNA transcription;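 also: activators score as hits since higher reporter transcript over DMSO is fitted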
Sequence of Glucocorticoid receptor (Homo sapiens) (P04150 whole entry, looked up, the tested form may be a part): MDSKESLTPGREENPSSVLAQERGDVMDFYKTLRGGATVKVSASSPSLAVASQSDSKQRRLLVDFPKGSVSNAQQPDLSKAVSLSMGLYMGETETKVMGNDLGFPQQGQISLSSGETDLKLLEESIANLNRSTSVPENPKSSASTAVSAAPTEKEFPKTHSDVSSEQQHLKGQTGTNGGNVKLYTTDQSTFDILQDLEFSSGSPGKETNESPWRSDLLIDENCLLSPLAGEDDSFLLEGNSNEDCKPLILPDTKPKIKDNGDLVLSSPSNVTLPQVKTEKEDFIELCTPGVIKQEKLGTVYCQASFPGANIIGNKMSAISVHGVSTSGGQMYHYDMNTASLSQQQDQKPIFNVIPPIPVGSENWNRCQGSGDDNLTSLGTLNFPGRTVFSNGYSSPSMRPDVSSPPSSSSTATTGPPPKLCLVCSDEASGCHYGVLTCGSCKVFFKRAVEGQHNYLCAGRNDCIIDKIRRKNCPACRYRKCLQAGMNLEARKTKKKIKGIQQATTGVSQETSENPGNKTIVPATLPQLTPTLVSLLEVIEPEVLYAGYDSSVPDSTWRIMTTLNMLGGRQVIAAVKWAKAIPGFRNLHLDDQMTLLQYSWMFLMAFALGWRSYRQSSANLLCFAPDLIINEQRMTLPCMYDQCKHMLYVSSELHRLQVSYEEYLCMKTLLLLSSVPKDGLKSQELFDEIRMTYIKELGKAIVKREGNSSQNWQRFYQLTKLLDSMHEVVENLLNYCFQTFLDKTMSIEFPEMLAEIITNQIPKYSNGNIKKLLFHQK
Summary of the method: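 Fluorescent capillary-electrophoresis quantitation of reporter mRNA is the readout, taken 24 h after dosing human HepG2 cells carrying transiently transfected GAL4-UAS reporter units activated by chimeric NR-GAL4 fusions; activity scored as induction over DMSO.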

[4] = target: Oxysterols receptor LXR-alpha (Homo sapiens) (UniProt Q13133); assay: ATG_LXRa_TRANS: Attagene TRANS-FACTORIAL HepG2 Assay for human Liver X Receptor alpha (LXRa) (AID 2282980); settings: HepG2 Attagene TRANS reporter, LXRa transactivation
Sequence of Oxysterols receptor LXR-alpha (Homo sapiens) (Q13133 whole entry, looked up, the tested form may be a part): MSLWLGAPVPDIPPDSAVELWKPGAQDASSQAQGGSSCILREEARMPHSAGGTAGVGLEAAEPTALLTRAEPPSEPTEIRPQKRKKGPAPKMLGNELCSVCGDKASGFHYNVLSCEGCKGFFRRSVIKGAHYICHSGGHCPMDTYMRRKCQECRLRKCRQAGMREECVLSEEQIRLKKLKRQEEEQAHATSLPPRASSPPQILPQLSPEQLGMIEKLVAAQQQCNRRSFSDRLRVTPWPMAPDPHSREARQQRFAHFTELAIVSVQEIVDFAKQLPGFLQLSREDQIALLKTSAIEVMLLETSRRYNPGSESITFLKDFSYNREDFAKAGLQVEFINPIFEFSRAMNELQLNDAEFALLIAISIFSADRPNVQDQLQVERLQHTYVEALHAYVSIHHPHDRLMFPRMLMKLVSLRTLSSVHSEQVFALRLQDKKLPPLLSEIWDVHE
Summary of the method: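 In this multiplexed TRANS system, compounds act on HepG2 cells carrying GAL4-UAS reporter units and a receptor-GAL4 fusion for 24 h. Induced reporter RNA is amplified, fluorescently labelled and sized by capillary electrophoresis, with DMSO as baseline.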

[5] = target: Oxysterols receptor LXR-beta (Homo sapiens) (UniProt P55055); assay: ATG_LXRb_TRANS: Attagene TRANS-FACTORIAL HepG2 Assay for human Liver X Receptor beta (LXRb) (AID 2282981); settings: HepG2 Attagene TRANS GAL4-LXRb reporter, mRNA
Summary of the method: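 Transient transfection HepG2 (multiplexed RTUs, GAL4-UAS); NR-Gal4 chimera; 24 h exposure; RNA → RT-PCR → 6-FAM primer extension → HpaI → CE; increase vs DMSO.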

[6] = target: human Peroxisome Proliferator-activated Receptor alpha (PPARa), PPARA (gene 5465) (UniProt Q07869); assay: ATG_PPARa_TRANS: Attagene TRANS-FACTORIAL HepG2 Assay for human Peroxisome Proliferator-activated Receptor alpha (PPARa) (AID 2283001)
Summary of the method: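 Read-out is fluorescence of reporter cDNA fragments resolved by capillary electrophoresis after RT-PCR. Human HepG2 liver cells carried transfected PPARa-Gal4 chimera and GAL4-UAS reporter units, treated 24 h; activity scored as increase over DMSO.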

[7] = ACEA_ER_AUC_viability: ACEA Biosciences xCELLigence Real-Time Cell Analysis on Estrogen Receptor Agonism for Viability (AID 2283782);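 also: continuous compound exposure with impedance area under curve over 80 h; hit means loss of impedance signal meaning reduced cell growth or viability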
Summary of the method: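 T-47D; phenol red-free RPMI1640 + 10% CS-FBS; 8 conc., 1:4 serial, max 100 uM final, ≤0.5% DMSO; n = 2; continuous exposure; impedance monitored to 80 h post-dose; AUC vs DMSO.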

[8] = target: Retinoic acid receptor alpha (Homo sapiens) (UniProt P10276); assay: ATG_DR5_RAR_CIS: Attagene CIS-FACTORIAL HepG2 Assay for human Retinoic Acid Receptor Alpha (RARE), DR5 submotif (AID 2282934; active = hit-call score of the fitted dose curve at least 0.9, where 1 is the maximum; inactive = score below 0.9); settings: HepG2 Attagene cis-factorial RARE DR5 reporter, mRNA; actives raise or lower the signal
Sequence of Retinoic acid receptor alpha (Homo sapiens) (P10276 whole entry, looked up): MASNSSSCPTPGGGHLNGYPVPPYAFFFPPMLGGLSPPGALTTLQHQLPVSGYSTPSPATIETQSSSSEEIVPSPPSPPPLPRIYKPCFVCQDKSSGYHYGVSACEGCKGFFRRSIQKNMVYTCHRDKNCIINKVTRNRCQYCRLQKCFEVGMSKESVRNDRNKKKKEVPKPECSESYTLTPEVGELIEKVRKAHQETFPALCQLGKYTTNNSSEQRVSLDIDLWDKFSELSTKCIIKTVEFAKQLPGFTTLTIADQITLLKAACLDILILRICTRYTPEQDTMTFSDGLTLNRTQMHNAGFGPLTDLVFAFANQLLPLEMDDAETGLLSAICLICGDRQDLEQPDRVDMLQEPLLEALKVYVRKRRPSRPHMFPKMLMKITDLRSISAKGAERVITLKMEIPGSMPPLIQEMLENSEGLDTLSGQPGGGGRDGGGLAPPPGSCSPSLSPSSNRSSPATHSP
Summary of the method: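 HepG2, transient cis-reporter transfection, 24 h exposure. mRNA readout: RT-PCR, FAM label, HpaI cut, capillary electrophoresis. DMSO baseline, gain/loss fitting.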

[9] = target: Bile acid receptor (Homo sapiens) (UniProt Q96RI1); assay: ATG_IR1_CIS: Attagene CIS-FACTORIAL HepG2 Assay for human Nuclear Receptor Subfamily 1 Group H Member 4 (NR1H4), IR1 submotif (AID 2282946; active = hit-call score of the fitted dose curve at least 0.9, where 1 is the maximum; inactive = score below 0.9); settings: IR1 reporter transcription, actives raise or lower the signal
Sequence of Bile acid receptor (Homo sapiens) (Q96RI1 whole entry, looked up, the tested form may be a part): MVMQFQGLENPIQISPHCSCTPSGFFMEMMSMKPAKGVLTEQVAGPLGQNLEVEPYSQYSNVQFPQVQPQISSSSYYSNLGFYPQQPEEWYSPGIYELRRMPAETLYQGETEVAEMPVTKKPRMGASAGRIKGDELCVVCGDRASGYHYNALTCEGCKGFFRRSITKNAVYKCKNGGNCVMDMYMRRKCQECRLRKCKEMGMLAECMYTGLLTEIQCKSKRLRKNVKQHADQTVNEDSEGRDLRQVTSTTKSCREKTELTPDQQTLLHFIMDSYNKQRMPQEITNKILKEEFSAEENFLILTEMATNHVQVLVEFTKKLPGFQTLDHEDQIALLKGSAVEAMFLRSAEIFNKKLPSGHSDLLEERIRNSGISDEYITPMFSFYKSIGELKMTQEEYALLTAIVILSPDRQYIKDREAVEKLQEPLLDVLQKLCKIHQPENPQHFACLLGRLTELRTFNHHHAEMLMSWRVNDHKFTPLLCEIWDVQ
Summary of the method: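 Cells (human HepG2) carry transiently transfected cis-promoter reporter transcription units. Compounds are incubated 24 h, total RNA is reverse-transcribed and amplified, and labelled fragments are resolved by capillary electrophoresis. Curves use DMSO as baseline.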

[10] = target: human Thyroid Receptor alpha (THRa1), THRA (gene 7067) (UniProt P10827); assay: ATG_THRa1_TRANS: Attagene TRANS-FACTORIAL HepG2 Assay for human Thyroid Receptor alpha (THRa1) (AID 2283014)
Summary of the method: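 Measured here is mRNA from a GAL4-UAS reporter in transfected HepG2 cells carrying a Gal4-fused receptor, 24 h post-dose. DMSO served as negative control and baseline.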

[11] = TOX21_p53_BLA_p3_viability: Viability Assessment in the Tox21 HCT-116 p53 Agonism Beta-lactamase Assay, Phase 3 (AID 2283593);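 also: cells exposed to compound for 16 h before reading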
Summary of the method: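 Cellular ATP was quantified by CellTiter-Glo luminescence, read after 30 min at room temperature. Beforehand, HCT116 cells (4000/well) received compound 5 h post-seeding, 217-fold diluted from DMSO, then incubated 16 h at 37C.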

[12] = TOX21_p53_BLA_p5_viability: Viability Assessment in the Tox21 HCT-116 p53 Agonism Beta-lactamase Assay, Phase 5 (AID 2283600)
Summary of the method: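 Seeded cells (4000/well) settle 5 h before compound addition. Plates then incubate 16 h at 37C, receive FRET substrate for 2 h, and finally CellTiter-Glo, with luminescence measured after a 30 min room-temperature incubation.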

[13] = target: Nuclear receptor subfamily 4 group A member 2 (Homo sapiens) (UniProt P43354); assay: ATG_NURR1_TRANS: Attagene TRANS-FACTORIAL HepG2 Assay for human Nuclear Receptor Related Protein 1 (NURR1) (AID 2282985); settings: HepG2 Attagene TRANS reporter, mRNA readout
Sequence of Nuclear receptor subfamily 4 group A member 2 (Homo sapiens) (P43354 whole entry, looked up, the tested form may be a part): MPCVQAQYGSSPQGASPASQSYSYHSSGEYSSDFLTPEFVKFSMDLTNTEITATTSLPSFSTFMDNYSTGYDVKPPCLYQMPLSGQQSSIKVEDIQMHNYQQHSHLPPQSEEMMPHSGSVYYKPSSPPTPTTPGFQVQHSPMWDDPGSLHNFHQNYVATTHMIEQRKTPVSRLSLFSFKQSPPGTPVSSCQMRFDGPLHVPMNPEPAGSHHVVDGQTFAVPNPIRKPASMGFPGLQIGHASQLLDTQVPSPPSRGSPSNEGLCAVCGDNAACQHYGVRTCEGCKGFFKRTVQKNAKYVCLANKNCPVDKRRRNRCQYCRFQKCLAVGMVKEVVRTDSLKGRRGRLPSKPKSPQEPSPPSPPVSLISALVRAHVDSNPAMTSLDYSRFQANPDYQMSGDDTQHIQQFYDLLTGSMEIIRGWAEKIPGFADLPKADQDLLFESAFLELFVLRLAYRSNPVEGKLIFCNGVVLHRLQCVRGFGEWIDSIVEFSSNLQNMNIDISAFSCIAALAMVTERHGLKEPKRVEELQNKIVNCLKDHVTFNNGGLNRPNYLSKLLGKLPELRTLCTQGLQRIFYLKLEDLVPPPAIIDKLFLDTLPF
Summary of the method: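 Transient transfection of HepG2, human liver cells, with multiple GAL4-UAS reporter transcription units. Cells dosed 24 h, RNA isolated, reverse-transcribed, PCR-amplified, FAM-labelled, HpaI-digested, sized by capillary electrophoresis. DMSO served as negative control.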

[14] = target: human RAR-related Orphan Receptor gamma (RORg), RORC (gene 6097) (UniProt P51449); assay: ATG_RORg_TRANS: Attagene TRANS-FACTORIAL HepG2 Assay for human RAR-related Orphan Receptor gamma (RORg) (AID 2283011)
Sequence of human RAR-related Orphan Receptor gamma (RORg), RORC (gene 6097) (P51449 whole entry, looked up, the tested form may be a part): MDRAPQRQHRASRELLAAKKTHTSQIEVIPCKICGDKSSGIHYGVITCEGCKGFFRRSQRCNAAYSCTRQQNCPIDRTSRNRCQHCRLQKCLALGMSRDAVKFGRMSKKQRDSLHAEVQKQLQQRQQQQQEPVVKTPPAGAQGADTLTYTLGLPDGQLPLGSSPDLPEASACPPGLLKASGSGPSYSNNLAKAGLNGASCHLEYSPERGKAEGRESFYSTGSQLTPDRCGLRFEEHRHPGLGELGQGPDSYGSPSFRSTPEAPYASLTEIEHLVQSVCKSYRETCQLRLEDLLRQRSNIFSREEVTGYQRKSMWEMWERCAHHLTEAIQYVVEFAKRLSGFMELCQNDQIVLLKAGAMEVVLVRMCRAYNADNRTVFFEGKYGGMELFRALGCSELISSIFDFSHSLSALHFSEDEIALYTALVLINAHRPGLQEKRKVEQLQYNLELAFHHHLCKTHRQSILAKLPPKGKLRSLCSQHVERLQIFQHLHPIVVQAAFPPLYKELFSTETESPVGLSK
Summary of the method: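 Chimeric RORg-Gal4 transactivation in transfected HepG2; 24 h exposure; RT-PCR/capillary electrophoresis readout of reporter mRNA, DMSO baseline.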

[15] = TOX21_p53_BLA_p4_viability: Viability Assessment in the Tox21 HCT-116 p53 Agonism Beta-lactamase Assay, Phase 4 (AID 2283597);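 also: hits lower the luminescence signal meaning cytotoxicity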
Summary of the method: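 Luminescent ATP readout (CellTiter-Glo, 30 min, room temperature) in the same wells as the p53 bla ratio. HCT116 cells were treated for 16 h at 37C with DMSO-dissolved compounds.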

[16] = CCTE_Harrill_HTTr_Viability_MCF7: CCTE's 6-hour Cell Viability Assessment for the High-Throughput Transcriptomics (HTTr) Platform, in MCF-7 cells cultured in DMEM + 10% fetal bovine serum, Harrill Lab (AID 2284010; active = hit-call score of the fitted dose curve at least 0.9, where 1 is the maximum; inactive = score below 0.9)
Summary of the method: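 MCF-7 cells in DMEM + 10% FBS, 384-well, exposed 6 h to an eight-point dilution series. Membrane integrity scored by high-content imaging of propidium iodide exclusion; bidirectional fit versus DMSO.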

[17] = CCTE_Harrill_HTTr_Apoptosis_MCF7: CCTE's 6-hour Apoptosis Assessment for the High-Throughput Transcriptomics (HTTr) Platform, in MCF-7 cells cultured in DMEM + 10% fetal bovine serum, Harrill Lab (AID 2284011; active = hit-call score of the fitted dose curve at least 0.9, where 1 is the maximum; inactive = score below 0.9)
Summary of the method: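 Apoptosis in MCF-7 cells grown in DMEM with 10% fetal bovine serum was scored after a six hour exposure by high content imaging of caspase-3/7 activation (CellEvent Caspase 3/7 Green), with DMSO serving as negative control and baseline.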

[18] = ATG_PPRE_CIS: Attagene CIS-FACTORIAL HepG2 Assay for human Peroxisome Proliferator-activated Response Element (PPRE) (AID 2282958; active = hit-call score of the fitted dose curve at least 0.9, where 1 is the maximum; inactive = score below 0.9); settings: HepG2 PPRE cis-element reporter, Attagene transcription factor profiling; actives raise or lower the signal
Summary of the method: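 HepG2, transient MRTU transfection (cis promoter elements, endogenous TFs). 24 h dosing. RNA → oligo(dT) RT → PCR → 6-FAM primer extension → HpaI digest → CE. Bidirectional fit vs DMSO.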

[19] = target: Peroxisome proliferator-activated receptor gamma (Homo sapiens) (UniProt P37231); assay: ATG_PPARg_TRANS: Attagene TRANS-FACTORIAL HepG2 Assay for human Peroxisome Proliferator-activated Receptor-gamma (PPARg) (AID 2283007)
Sequence of Peroxisome proliferator-activated receptor gamma (Homo sapiens) (P37231 whole entry, looked up, the tested form may be a part): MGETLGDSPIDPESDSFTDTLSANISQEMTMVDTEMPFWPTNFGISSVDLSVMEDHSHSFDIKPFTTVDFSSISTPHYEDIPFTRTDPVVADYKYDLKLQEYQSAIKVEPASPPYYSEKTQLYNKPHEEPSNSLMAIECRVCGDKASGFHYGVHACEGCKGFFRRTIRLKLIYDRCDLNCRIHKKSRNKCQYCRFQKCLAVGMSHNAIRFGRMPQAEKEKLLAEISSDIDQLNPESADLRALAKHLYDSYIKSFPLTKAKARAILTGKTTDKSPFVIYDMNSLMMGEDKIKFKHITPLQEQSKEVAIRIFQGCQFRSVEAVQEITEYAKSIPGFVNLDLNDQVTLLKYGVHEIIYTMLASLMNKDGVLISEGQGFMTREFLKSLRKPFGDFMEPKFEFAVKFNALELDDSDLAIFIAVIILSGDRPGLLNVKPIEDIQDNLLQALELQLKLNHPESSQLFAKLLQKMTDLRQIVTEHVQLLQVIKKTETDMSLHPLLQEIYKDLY
Summary of the method: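 Transient transfection of HepG2 with GAL4-UAS-driven reporter units; chemical dosing 24 h; total RNA → oligo(dT) RT → PCR with reporter primers → 6-FAM primer extension → HpaI digest 2 h 37 C → capillary electrophoresis. Positive direction vs DMSO.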

[20] = target: human RAR-related Orphan Receptor beta (RORb), RORB (gene 6096) (UniProt Q92753); assay: ATG_RORb_TRANS: Attagene TRANS-FACTORIAL HepG2 Assay for human RAR-related Orphan Receptor beta (RORb) (AID 2283010)
Sequence of human RAR-related Orphan Receptor beta (RORb), RORB (gene 6096) (Q92753 whole entry, looked up, the tested form may be a part): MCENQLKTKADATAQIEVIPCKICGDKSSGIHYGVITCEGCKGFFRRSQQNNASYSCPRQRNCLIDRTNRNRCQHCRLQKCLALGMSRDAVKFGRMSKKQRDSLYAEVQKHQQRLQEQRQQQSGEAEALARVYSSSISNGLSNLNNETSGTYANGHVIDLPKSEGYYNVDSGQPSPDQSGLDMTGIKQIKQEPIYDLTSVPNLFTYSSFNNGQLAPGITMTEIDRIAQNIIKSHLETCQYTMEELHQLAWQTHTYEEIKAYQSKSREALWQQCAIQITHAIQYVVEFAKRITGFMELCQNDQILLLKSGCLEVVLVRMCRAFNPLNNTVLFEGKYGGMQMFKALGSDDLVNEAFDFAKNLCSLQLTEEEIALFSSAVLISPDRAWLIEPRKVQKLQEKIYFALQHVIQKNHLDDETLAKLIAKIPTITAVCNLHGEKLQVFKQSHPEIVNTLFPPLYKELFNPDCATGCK
Summary of the method: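 HepG2 cells transiently transfected with GAL4-UAS reporter units expressing chimeric NR-Gal4 protein; reporter mRNA measured 24 h after dosing by RT-PCR, 6-FAM labelling and capillary electrophoresis. Gain-of-signal fitted relative to DMSO baseline.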

Measured: AC50

CCCCCCOC(=O)CCCCCCCC(=O)OCCCCCC
active: [7] 50 µM
inactive: [1] | [2] | [3] | [4] | [5] | [6]

O=C1NC(=O)[C@@H]2CC=CC[C@H]12
inactive: [8] | [9] | [2] | [3] | [5] | [6] | [10] | [11] | [12]

CC/C=C/CCO
inactive: [9] | [2] | [4] | [13] | [14] | [10] | [15] | [12]

NCc1ccccc1
inactive: [1] | [2] | [3] | [5] | [6] | [14] | [11] | [15] | [16] | [17]
active: [7] 50 µM

O=C(O)c1nc(Cl)c(Cl)c(Cl)c1Cl
inactive: [8] | [2] | [3] | [4] | [5] | [6] | [10]

O=[N+]([O-])c1ccccc1C(F)(F)F
inactive: [8] | [18] | [1] | [2] | [6] | [19] | [20] | [14] | [11] | [15] | [12]

O=C1CCCCCCCCCCCCCC1
inactive: [8] | [3] | [4] | [5] | [11] | [15] | [7]

c1cc[c]([Bi]([c]2ccccc2)[c]2ccccc2)cc1
inactive: [1] | [2] | [5]
active: [13] 37.9 µM

CC[N+](CC)(CC(=O)Nc1c(C)cccc1C)Cc1ccccc1 (tested in a mixture with another compound)
inactive: [2] | [20] | [16] | [17]

C=C1CC[C@H]2C[C@@H]1C2(C)C
inactive: [8] | [18] | [2] | [4] | [5] | [13] | [19] | [14] | [7]

O=[N+]([O-])c1ccc2nc[nH]c2c1
inactive: [9] | [18] | [4] | [19] | [20] | [14] | [7] | [16] | [17]

CC(C)CC(=O)O
inactive: [8] | [18] | [1] | [2] | [3] | [20] | [11] | [15] | [7] | [16] | [17]

CCCCCCCCCC/C=C/C1CC(=O)OC1=O (stereo not drawn)
active: [7] 64.1 µM
inactive: [9] | [3] | [4] | [13] | [6] | [14] | [11] | [15] | [12]

CCC(C)(CCC(C)C)C(=O)O (stereo not drawn)
inactive: [8] | [6] | [20] | [14] | [7]

CNC[C@H](O)[C@@H](O)[C@H](O)[C@H](O)CO
inactive: [8] | [9] | [6] | [20] | [11] | [12]
